Bioassay records as filed in PubChem BioAssay.
L3MBTL1 inh – L3MBTL1 (human) inhibition; Q9Y468; AlphaScreen L3MBTL1–H3K9me1 peptide binding; Potency, µM (doses to about 57.1 µM), inactives show at the highest dose activity, negative = inhibition, actives largely listed as inhibitors; actives 0.66% (n = 230,000); AID 485360; further: on the % scale 0 is the no-effect control and ±100 the full control effect; nearly all actives have a fitted effect of over 60% in size
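L3MBTL1 (50 nM) pre-complexed 30 min with biotinylated H3(1-15)K9me1 peptide (75 nM), then compounds added for 30 min at room temperature; AlphaScreen streptavidin donor/nickel chelate acceptor beads (10 ug/mL final) read after 30 min dark incubation.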
Pol beta inh – blocks human DNA polymerase beta activity; actives 1.3% (n = 340,000); Pol beta primer extension/strand displacement, fluorescence kinetic; AID 485314; Potency, µM (series often up to 114 µM), inactives show at the top dose activity change, negative = inhibition, hits mostly inhibitors; P06746; further: on the % scale 0 is the no-effect control and ±100 the full control effect
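Pol beta (10 nM) was preincubated with compound for 15 min at room temperature. The reaction was then started with 50 nM substrate and read immediately and after a further 10 min at room temperature.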
POLK inh – blocks human DNA polymerase kappa activity; Q9UBT6; purified Pol kappa, fluorescent DNA synthesis assay, 10 min; Potency, µM (highest dose often 107 µM), without a hit: top-dose activity, negative = inhibition, hits mostly inhibitors; actives 0.53% (n = 400,000); further: on the % scale 0 is the no-effect control and ±100 the full control effect
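Fluorescent qHTS in 1536-well format: enzyme (10 nM) and compound sat 15 min at room temperature before 50 nM substrate (final) was added. Signal taken at 0 and 10 min; no-enzyme buffer wells were negative controls.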
POLH inh – DNA polymerase eta (human) inhibition; Q9Y253; recombinant Pol eta, fluorescent DNA replication assay; Potency, µM (doses to about 114 µM), without a hit: top-dose activity change, negative = inhibition, most hits filed as inhibitors; actives 1.2% (n = 390,000); further: on the % scale 0 is the no-effect control and ±100 the full control effect
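Fluorescent replication assay: 50 nM final substrate added after a 15 min room-temperature compound preincubation with 10 nM enzyme. Signal taken at 0 min and again at 10 min.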
POLI inh – DNA polymerase iota (human) inhibition | Q9UNA4 | Pol iota fluorescent replication assay, 10 min | Potency, µM (series often up to 115 µM), without a hit: at the top dose activity, negative = inhibition, actives largely listed as inhibitors | actives 1% (n = 390,000) | AID 588590
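Fluorescent replication assay read twice, at 0 min and 10 min after adding 50 nM (final) substrate. Enzyme (10 nM) and compounds were first incubated 15 min at room temperature; enzyme-free buffer wells were negative controls.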
Starred values were filed as active, the others as inactive; ? = inconclusive; · = no result given; [ ] = dose if it differs, or a comment. Shown are actives, neighbours in structure and some others; about 2.4% of the full set was active somewhere. The call rests on the fitted dose curve; in most records, active means well fitted curve in the direction sought with a large enough effect; inconclusive means small, poorly fitted or top-dose-only effect, or another doubt; inactive means no such curve, though single readings can be large; an effect the other way counts as inactive or inconclusive. Potency means the concentration at half of the fitted maximal effect.

SMILES	L3MBTL1 inh	Pol beta inh	POLK inh	POLH inh	POLI inh
Cc1ccc(CSc2nnc(SCC(=O)N/N=C/C=C/c3ccccc3[N+](=O)[O-])s2)cc1	-13.4%	5.7%	-6.4%	-14.6%	8.1%
CC(=O)Oc1ccc(C(=O)O)cc1OC(C)=O	-7.7%	7.5%	4.2%	-10.5%	-11.5%
O=C(COC(=O)c1cccc(S(=O)(=O)N2CCc3ccccc3C2)c1)NCc1ccco1	·	17.8µM*	-22.5%	-9.8%	-14.9%
CN(C[C@H](Cc1ccccc1)N(C[C@H](CC1CCCCC1)N(CCc1ccccc1)N=O)N=O)N=O	-4.4%	10.9%	?	-12.2%	89.1µM*
CN(C)c1ccc(/C=C/c2ncnc3ccccc23)cc1	·	·	?	·	39.8µM*
O=C(CCl)c1ccc2c(c1)CCCC2	·	·	-7.0%	·	11.2µM*
Cc1oc(-c2ccccc2Cl)nc1CSCC(=O)NC1CCCC1	·	6.0%	-1.6%	0.1%	0.6%
CCOc1ccc(NC(=O)CCNS(=O)(=O)c2ccc3c(c2)CCCC(=O)N3)cc1	·	0.7%	-23.9%	1.7%	-5.7%
Cc1ccc(C(=O)N/N=C/c2c(O)ccc3ccccc23)cn1	·	50.1µM*	-6.2%	50.1µM*	?
O=C(NCc1ccco1)C1c2ccccc2Oc2ccccc21	?	17.8µM*	?	7.94µM*	?
CCCCn1c(NC(=O)c2ccco2)c(S(=O)(=O)c2ccc(C)cc2)c2nc3ccccc3nc21	-7.8%	?	-8.7%	-24.0%	42.6%
C=CCn1c(SCC(=O)Nc2cc(C)on2)nnc1-c1ccccc1OC	1.3%	·	5.0%	7.5%	5.4%
CCOC(=O)c1c(NC(=O)c2nc(SCC)ncc2Cl)sc(C(C)=O)c1C	·	27.0%	-19.8%	-4.8%	-7.2%
CC1=C(/C=C/C(C)=C/C=C/C(C)=C/C(=O)O)C(C)(C)CCC1O (configuration not stated)	·	·	3.8%[19.4 µM]	·	·
Nc1ccc(C(=O)Nc2ccc3cc(S(=O)(=O)O)ccc3c2)cc1	·	·	-17.7%	-28.9%	1.6%
Nc1nonc1C(=O)N/N=C/c1cc(Br)ccc1O	1.41µM*	-12.0%	-1.6%	-18.9%	97.4%
CCN(c1ccccc1)S(=O)(=O)c1cccc(C(=O)Nc2cccc(C)n2)c1	·	·	·	-11.3%	·
CCN(CC)CCn1nc2c3c(cccc3c1=O)-c1ccccc1-2	0.5%	10µM*	-64.4%	-9.5%	?
CCN(CC)c1ccc(/C=C/c2sc3ccccc3[n+]2CCCCI)cc1	·	·	?	·	50.1µM*
O=C1Nc2ccc3sc4ccccc4c3c2C1=O	·	5.62µM*	-30.3%	?	22.4µM*
COc1ccccc1CNC(=O)c1cc2ccc3ccc(C)[nH]c3c2n1	·	-20.7%	-11.0%	-21.7%	0.9%
Cc1cc(Cl)ccc1OCC(=O)OC(C)C(=O)N(C)C (configuration not stated)	-5.1%	?	-17.3%	?	50.1µM*
CSc1ncccc1C(=O)Nc1cccc(S(=O)(=O)N2CCCCCC2)c1	-4.6%	·	-0.3%	-17.8%	11.9%
C=C1C(=O)OC2C1CCC(C)=C1C(=O)C3OC3(C)C12 (configuration not stated)	·	·	15.6%	89.1µM*	?
Oc1ccc(/C=N/N=C/c2ccc(O)cc2)cc1	-2.9%	0.3%	-1.1%	-8.5%	20.5%
SMILES	L3MBTL1 inh	Pol beta inh	POLK inh	POLH inh	POLI inh
COc1ccc(-n2c(=O)c3c4c(sc3n(CC(=O)Nc3cc(C)[nH]n3)c2=O)CCC4)c(OC)c1	·	-4.8%	0.1%	-2.3%	79.4µM*
Cc1ccc(S(=O)(=O)N(C)c2ccc(C(=O)NCC(c3ccco3)N3CCCC3)cc2)cc1 (configuration not stated)	·	·	·	-1.6%	·
O=C1Nc2ccccc2Oc2cc([N+](=O)[O-])ccc21	?	?	-27.2%	50.1µM*	-22.6%
O=c1c(O)c(-c2ccc(O)c(O)c2)oc2ccccc12	·	·	0.355µM*	·	·
COc1ccc(CN(Cc2ccco2)c2cnc(S(C)(=O)=O)nc2C(=O)Nc2ccc(F)cc2)cc1	·	13.6%	-6.4%	-16.7%	55.4%
CN(Cc1ccccc1)c1ccc(/C=C/c2nc3ccccc3s2)cc1	·	·	25.1µM*	·	89.1µM*
COc1ccc(C2=CC3=C(Br)C(=O)C(C)(OC(=O)c4ccc(Cl)nc4)C(=O)C3=CO2)cc1 (configuration not stated)	·	50.1µM*	?	22.4µM*	10µM*
CCO/C=C1\SC(=S)N(c2ccc(Cl)cc2)C1=O	-18.9%	?	-15.1%	-9.2%	25.1µM*
Cc1ccc(NC(=O)CCC(=O)c2cc(C)sc2C)nc1	-16.3%	·	-14.9%	?	?
O=C(N/N=C/c1cc(O)ccc1Br)c1cccnc1	?	-11.0%	-17.0%	-0.9%	-1.1%
O=c1c2oc3ccccc3c2n(Cc2ccccc2F)c(=O)n1Cc1ccco1	·	22.9%	-9.9%	17.0%	-20.6%
O=C(C[n+]1cccc(Cl)c1)c1ccc(O)c(O)c1	·	·	2.24µM*	·	?
CCN(CC)c1ccc(C(=O)c2ccccc2C(=O)O)c(O)c1	?	8.9%	-3.0%	-13.9%	-7.5%
CCN1CC2([N+](=O)[O-])C=CC(=O)C([N+](=O)[O-])(C1)C2CC(=O)c1ccccc1 (configuration not stated)	·	0.0%	-13.9%	25.1µM*	?
COc1ccc(Cl)cc1NC(=O)Cn1cnc2sc(C)c(S(=O)(=O)N3CCN(c4ccccc4OC)CC3)c2c1=O	·	28.0%	3.3%	-23.2%	16.9%
Cc1cccc(C)c1Nc1nnc(SC/C(O)=C(\C#N)c2nc3ccccc3[nH]2)s1	-11.2%	?	-16.3%	17.8µM*	-8.0%
O=C(Nc1ccc(S(=O)(=O)Nc2ncccn2)cc1)C1=COCCO1	-7.0%	·	-25.0%	?	50.1µM*
Cn1nc(NC(=O)C(F)(F)F)c2ncc(-c3ccccc3)nc21	·	·	·	-9.6%	·
C#CCOCCOCCOCCNc1nc(N2CCN(C(=O)Cn3cc(CCCN=C(N)N)nn3)CC2)nc(N2CCN(C(=O)[C@H](C)n3cc(CCCN=C(N)N)nn3)CC2)n1	6.4%	39.8µM*	?	-14.6%	?
CCCCC[C@H](O)/C=C/C=C\C=C\C=C\[C@@H](O)[C@@H](O)CCCC(=O)O	·	·	4.1%[19.4 µM]	·	·
COc1ccc(N2CCN(C(=O)c3c(C)nn(-c4ccc(F)cc4)c3-n3cccc3)CC2)cc1	·	-16.1%	-6.9%	-21.7%	33.4%
O=c1[nH]c2ccccc2c2nc(-c3cccc(S(=O)(=O)N4CCCC4)c3)nn12	·	-0.2%	10.6%	-6.6%	30.9%
COc1ccccc1NC(=O)Nc1cnccn1	4.5%	-20.4%	-12.8%	-1.1%	29.9%
COc1ccc(CNC(=O)CSc2ncc3c(n2)-c2cc(Cl)ccc2N(Cc2ccccc2)S3(=O)=O)cc1OC	·	13.3%	15.4%	-12.8%	2.4%
O=C(Nc1ccc(C(=O)Nc2ccc(C(=O)Nc3ccc(S(=O)(=O)O)c4cc(S(=O)(=O)O)cc(S(=O)(=O)O)c34)cc2)cc1)Nc1ccc(C(=O)Nc2ccc(C(=O)Nc3ccc(S(=O)(=O)O)c4cc(S(=O)(=O)O)cc(S(=O)(=O)O)c34)cc2)cc1	·	·	0.141µM*	·	·
